# Assay results taken from the supplement of paper PMC3334620.
# Whole data set: some 33,000 sequences, median “E-score (-0.5 to 0.5)” near -0.011, cut for the highest 2% near 0.28. This excerpt belongs to a sample that is enriched for the highest values.
# Target: T1, Gcr1 (UniProt P07261)
# T1 sequence: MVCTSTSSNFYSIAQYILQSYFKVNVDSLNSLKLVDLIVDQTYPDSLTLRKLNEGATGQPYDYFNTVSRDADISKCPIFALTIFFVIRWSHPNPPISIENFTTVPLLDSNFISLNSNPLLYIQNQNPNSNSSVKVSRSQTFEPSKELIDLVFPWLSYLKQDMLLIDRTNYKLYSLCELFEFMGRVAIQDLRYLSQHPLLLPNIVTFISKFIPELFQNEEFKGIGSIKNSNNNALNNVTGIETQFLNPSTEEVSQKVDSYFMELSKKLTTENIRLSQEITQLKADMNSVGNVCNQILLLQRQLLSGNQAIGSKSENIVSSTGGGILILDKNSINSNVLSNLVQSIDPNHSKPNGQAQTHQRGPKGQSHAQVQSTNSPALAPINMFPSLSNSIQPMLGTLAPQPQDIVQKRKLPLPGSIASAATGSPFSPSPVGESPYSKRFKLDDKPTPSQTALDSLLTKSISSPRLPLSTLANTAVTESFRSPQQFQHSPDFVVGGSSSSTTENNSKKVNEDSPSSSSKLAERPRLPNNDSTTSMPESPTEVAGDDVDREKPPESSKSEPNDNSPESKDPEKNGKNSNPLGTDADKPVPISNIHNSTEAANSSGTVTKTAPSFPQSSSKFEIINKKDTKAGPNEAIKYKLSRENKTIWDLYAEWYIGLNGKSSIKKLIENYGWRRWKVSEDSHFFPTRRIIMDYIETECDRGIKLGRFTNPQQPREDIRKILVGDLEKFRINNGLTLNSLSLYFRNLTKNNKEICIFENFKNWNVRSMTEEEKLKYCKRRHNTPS
# Test: PBM E-score (8-mer binding enrichment) (E-score (-0.5 to 0.5)); higher = stronger / more preferred TF binding
# Details: protein concentration: 100 nM; construct: GST-full length
# Procedure, shortened: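 Universal all-10-mer Agilent arrays, double-stranded by primer extension on fresh or once-stripped slides, were probed with about 100-200 nM GST-tagged yeast transcription factors made by PURExpress. Fluorescent anti-GST detected bound protein, and masliner normalised the scans. E-scores from the Universal PBM Analysis Suite were given to each ungapped eight-base word pooled with its reverse complement.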
row,Sequence,PBM E-score
1,AAGAAGAC,0.0399
2,TGAAGCCA,-0.0656
3,TCACCCAA,-0.00294
4,ATTCCTGC,0.048
5,GCAGATTA,0.0499
6,CGGTAGCC,0.296
7,GATGCGCA,0.134
8,CGAATGTA,-0.0414
9,ATCCGGAA,0.26
10,CCTAAATC,0.306
11,CGGGAGCA,-0.109
12,CCCGGGGC,0.0219
13,GGGTGATA,0.0068
14,CGGGACCC,0.306
15,CATGCCGA,0.041
16,CAAGAGCG,0.0229
17,ATAATTAC,0.0678
18,CGCTCCGA,-0.0796
19,CCAAGGTC,-0.0561
20,CGGTTGGA,0.0351

row,Sequence,PBM E-score
1,GGATCCCC,0.362
2,CCGAATCC,0.133
3,GGCATCAA,0.0535
4,ACCGGACG,0.32
5,CTGGCACC,0.392
6,CTGGTTGA,-0.09
7,CAGATAGA,0.0277
8,TCCAGAAA,0.304
9,AGCTGCAT,-0.077
10,CAAACTGA,0.105
11,ATTAGGCA,0.00576
12,AGGAACCT,0.38
13,GAAGCTTC,0.339
14,CGGAGCAG,0.0182
15,ACCACTGA,0.0982
16,CCGTCCCC,0.00017
17,AGTGAGAC,-0.352
18,CCTAAATA,0.129
19,AGAGCCAC,0.13
20,CGCGCCTA,0.258
